Results from PubChem BioAssay (NCI).
Where “and” joins values, the source holds several entries; their conditions need not be identical. Equal values may be shown once. The panel holds about 83,000 compounds, 20% with a hit somewhere; the sample as a whole holds those more often.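 Compound tested at a single concentration for 48 hours in 96-well plates; a percent growth value below 10 was scored as active.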 Calls of active or inactive are those of the source.

How the values were obtained:
Experiment in all cases: NCI-60 one-dose screen, 48 h (100 = growth as untreated, 0 = no growth, -100 = all killed)
Details in all cases: 10 µM unless noted
[1] = test system: HCT-15 colon
[2] = test system: HT29 colon
[3] = test system: SNB-75 CNS
[4] = test system: SNB-19 CNS
[5] = test system: U251 CNS
[6] = test system: PC-3 prostate
[7] = test system: SK-MEL-5 melanoma
[8] = test system: UACC-62 melanoma
[9] = test system: LOX IMVI melanoma
[10] = test system: SK-MEL-28 melanoma

## CCCC1CCCCC12C(=O)NC(=O)NC2=O (stereo not given)
[1]
  growth: 94.3% (inactive) and 106% (inactive)
[2]
  growth: 97.2% (inactive) and 94.3% (inactive)
[3]
  growth: 100% (inactive) and 87.2% (inactive)
[4]
  growth: 96.2% (inactive) and 110% (inactive)
[5]
  growth: 97.8% (inactive) and 102% (inactive)
[6]
  growth: 104% (inactive) and 101% (inactive)
[7]
  growth: 95.5% (inactive) and 103% (inactive)
[8]
  growth: 98.2% (inactive) and 109% (inactive)
[9]
  growth: 97% (inactive) and 97.1% (inactive)
[10]
  growth: 103% (inactive) and 114% (inactive)

## CC12CCC3C4CCC(=O)C=C4CCC3C1CC1CC(=O)OC12 (stereo not given)
[1]
  growth: 112% (inactive)
[2]
  growth: 90.9% (inactive)
[3]
  growth: 92.3% (inactive)
[4]
  growth: 94.6% (inactive)
[5]
  growth: 97.1% (inactive)
[6]
  growth: 87.1% (inactive)
[7]
  growth: 99.2% (inactive)
[8]
  growth: 97.2% (inactive)
[9]
  growth: 90.7% (inactive)
[10]
  growth: 108% (inactive)

## CC[CH2][Sn]([Cl])([Cl])[CH2]CC.Oc1ccccc1C=NCCN=Cc1ccccc1O
[1]
  growth: 59.8% (inactive) and 60.4% (inactive)
[2]
  growth: 79.1% (inactive) and 58.3% (inactive)
[3]
  growth: 50.7% (inactive)
[4]
  growth: 79.2% (inactive) and 67.5% (inactive)
[5]
  growth: 26% (inactive) and -21.6% (active)
[6]
  growth: 84.9% (inactive) and 70.9% (inactive)
[7]
  growth: 60.1% (inactive) and 50% (inactive)
[8]
  growth: 39.8% (inactive) and 32.3% (inactive)
[9]
  growth: 17.4% (inactive) and -11.1% (active)
[10]
  growth: 48.3% (inactive) and 45.7% (inactive)

## O=[N+]([O-])c1ccc2scc3c4ccccc4nc-3c2c1
[1]
  growth: -36.7% (active)
[2]
  growth: -47% (active)
[3]
  growth: -42% (active)
[4]
  growth: 46.7% (inactive)
[5]
  growth: -92.4% (active)
[6]
  growth: -53.4% (active)
[7]
  growth: 8.28% (active)
[8]
  growth: -61% (active)
[9]
  growth: -87.1% (active)
[10]
  growth: -56.1% (active)

## CCCCCCCCCCCCCCCCCCn1cc[n+](C)c1
[1]
  growth: 3.3% (active) and -54.8% (active)
[2]
  growth: -42.1% (active) and -36.8% (active)
[3]
  growth: -74.4% (active) and -55.1% (active)
[4]
  growth: -47.5% (active) and -68% (active)
[5]
  growth: -0.673% (active) and -63.9% (active)
[6]
  growth: -7.74% (active) and -8.63% (active)
[7]
  growth: -81.1% (active) and -74.1% (active)
[8]
  growth: -70.9% (active) and -82.1% (active)
[9]
  growth: 0.132% (active) and -52.2% (active)
[10]
  growth: -49.4% (active) and -52.8% (active)

## CCCCOCCOP(=O)(OCCOCCCC)OCCOCCCC
[1]
  growth: 101% (inactive)
[2]
  growth: 104% (inactive)
[3]
  growth: 103% (inactive)
[4]
  growth: 98% (inactive)
[5]
  growth: 106% (inactive)
[6]
  growth: 103% (inactive)
[7]
  growth: 99.1% (inactive)
[8]
  growth: 93.7% (inactive)
[9]
  growth: 91.7% (inactive)
[10]
  growth: 117% (inactive)

## O=S(=O)(c1ccc(O)cc1)c1ccccc1O
[1]
  growth: 108% (inactive)
[2]
  growth: 112% (inactive)
[3]
  growth: 96.7% (inactive)
[4]
  growth: 104% (inactive)
[5]
  growth: 107% (inactive)
[6]
  growth: 89% (inactive)
[7]
  growth: 102% (inactive)
[8]
  growth: 98.2% (inactive)
[10]
  growth: 105% (inactive)

## C=C1C(=O)OC2CC3(C)OC3C3OC3C3=CC(OC3=O)C12 (stereo not given)
[1]
  growth: 46.4% (inactive) and 36% (inactive)
[2]
  growth: 98.2% (inactive) and 79.6% (inactive)
[3]
  growth: 87.7% (inactive) and 90.1% (inactive)
[4]
  growth: 104% (inactive) and 103% (inactive)
[5]
  growth: 103% (inactive) and 104% (inactive)
[6]
  growth: 106% (inactive) and 92.2% (inactive)
[7]
  growth: 109% (inactive) and 95% (inactive)
[8]
  growth: 99.3% (inactive) and 82.7% (inactive)
[9]
  growth: 93.1% (inactive) and 92% (inactive)
[10]
  growth: 52.6% (inactive) and 73.8% (inactive)

## C=C[Se]CC(=O)/C=C/c1ccccc1
[1]
  growth: 96.3% (inactive)
[2]
  growth: 80.7% (inactive)
[3]
  growth: 49.4% (inactive)
[4]
  growth: 31.3% (inactive)
[5]
  growth: 26.4% (inactive)
[6]
  growth: 29.1% (inactive)
[7]
  growth: 92.2% (inactive)
[9]
  growth: 93.9% (inactive)
[10]
  growth: 96.1% (inactive)

## Cc1ccc(NC2=N[C@]34CC(=O)CC[C@]3(C)[C@H]3CC[C@]5(C)C(=O)CC[C@H]5[C@@H]3C[C@@H]4S2)c(C)c1
[1]
  growth: 0.807% (active)
[2]
  growth: 3.81% (active)
[3]
  growth: 35.1% (inactive)
[4]
  growth: 44% (inactive)
[5]
  growth: 18.4% (inactive)
[6]
  growth: 15.8% (inactive)
[7]
  growth: 51.4% (inactive)
[9]
  growth: -16.6% (active)
[10]
  growth: 50.8% (inactive)

## COc1ccc(N)cc1N
[1]
  growth: 102% (inactive)
[2]
  growth: 113% (inactive)
[3]
  growth: 88.7% (inactive)
[4]
  growth: 101% (inactive)
[5]
  growth: 106% (inactive)
[6]
  growth: 88.2% (inactive)
[8]
  growth: 105% (inactive)
[9]
  growth: 100% (inactive)
[10]
  growth: 120% (inactive)

## CC[C@H](C)[C@H](NC(=O)[C@H]1CCCCN1C)C(=O)N(C)[C@H](C[C@@H](OC(C)=O)c1cccc(C(=O)N[C@@H](Cc2ccccc2)C[C@H](C)C(=O)OC)n1)C(C)C
[1]
  growth: 8.45% (active)
[2]
  growth: -5.46% (active)
[3]
  growth: 23.5% (inactive)
[4]
  growth: 33.1% (inactive)
[5]
  growth: 14.3% (inactive)
[6]
  growth: 18.9% (inactive)
[8]
  growth: 38.6% (inactive)
[9]
  growth: 14.6% (inactive)
[10]
  growth: 62.8% (inactive)

## COc1cc(C=C2C(=O)NC(=O)NC2=O)ccc1O
[1]
  growth: 103% (inactive)
[2]
  growth: 99.2% (inactive)
[3]
  growth: 96% (inactive)
[4]
  growth: 96.7% (inactive)
[5]
  growth: 98.7% (inactive)
[6]
  growth: 103% (inactive)
[8]
  growth: 92.7% (inactive)
[9]
  growth: 102% (inactive)
[10]
  growth: 131% (inactive)

## Cc1c(C)c(N)c(C)c(C)c1N
[1]
  growth: 34.8% (inactive)
[2]
  growth: 25.7% (inactive)
[3]
  growth: 110% (inactive)
[4]
  growth: 82.1% (inactive)
[5]
  growth: 78.1% (inactive)
[6]
  growth: 73.6% (inactive)
[7]
  growth: 93% (inactive)
[9]
  growth: 51.9% (inactive)
[10]
  growth: 106% (inactive)

## CCN(CC)CCn1c(=O)n(C)c2ccccc21
[1]
  growth: 114% (inactive)
[2]
  growth: 112% (inactive)
[3]
  growth: 97% (inactive)
[4]
  growth: 113% (inactive)
[5]
  growth: 96.3% (inactive)
[6]
  growth: 96.8% (inactive)
[8]
  growth: 109% (inactive)
[9]
  growth: 98.4% (inactive)
[10]
  growth: 114% (inactive)

## COc1ccc(N)cc1OC
[1]
  growth: 94.4% (inactive)
[2]
  growth: 105% (inactive)
[3]
  growth: 92% (inactive)
[4]
  growth: 101% (inactive)
[5]
  growth: 117% (inactive)
[6]
  growth: 80.1% (inactive)
[7]
  growth: 107% (inactive)
[9]
  growth: 105% (inactive)
[10]
  growth: 112% (inactive)

## COc1cc(-c2ccc(N)c(OC)c2)ccc1N
[1]
  growth: 110% (inactive)
[2]
  growth: 97.5% (inactive)
[3]
  growth: 76.9% (inactive)
[4]
  growth: 102% (inactive)
[5]
  growth: 99.2% (inactive)
[6]
  growth: 105% (inactive)
[7]
  growth: 105% (inactive)
[9]
  growth: 88.9% (inactive)
[10]
  growth: 111% (inactive)
